MEKK2 mut-MEK5 = signal of MEK5 binding to mutant human MEKK2 PB1 domain; hit rate 0.35% among 290,000; percent response, % at 10 µM; bead flow cytometry, Alexa488-MEK5 binding to MEKK2 mutant; in the data active = percent response above about 24%, passing the limit was not always enough
VLA-4 inh = inhibition in a human VLA-4 binding assay | P13612 | VLA-4 expressing cells, ligand binding flow cytometry | inhibition, % (about 7 µM as worked out from the volumes in the protocol) | hit rate 0.2% among 330,000 | AID 2557; in the data active = inhibition above about 50%
MEKK3 PB1 HTS = raises or lowers MEK5 binding to the human MEKK3 PB1 domain; bead-based flow cytometry, Alexa488-MEK5 binding to MEKK3; actives lie on both sides; 0 = blocked by unlabeled MEK5, 100 = vehicle; binding response (% of control), % at 10 µM; hit rate 1.4% among 290,000;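 active = binding response more than 3 SD above or below the average of its plate-row segment, actives on both sides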;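 note: Alexa488 bead fluorescence after subtracting the streptavidin-only scavenger bead signal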
Target sequence (Q99759 whole entry, looked up, the tested form may be a part): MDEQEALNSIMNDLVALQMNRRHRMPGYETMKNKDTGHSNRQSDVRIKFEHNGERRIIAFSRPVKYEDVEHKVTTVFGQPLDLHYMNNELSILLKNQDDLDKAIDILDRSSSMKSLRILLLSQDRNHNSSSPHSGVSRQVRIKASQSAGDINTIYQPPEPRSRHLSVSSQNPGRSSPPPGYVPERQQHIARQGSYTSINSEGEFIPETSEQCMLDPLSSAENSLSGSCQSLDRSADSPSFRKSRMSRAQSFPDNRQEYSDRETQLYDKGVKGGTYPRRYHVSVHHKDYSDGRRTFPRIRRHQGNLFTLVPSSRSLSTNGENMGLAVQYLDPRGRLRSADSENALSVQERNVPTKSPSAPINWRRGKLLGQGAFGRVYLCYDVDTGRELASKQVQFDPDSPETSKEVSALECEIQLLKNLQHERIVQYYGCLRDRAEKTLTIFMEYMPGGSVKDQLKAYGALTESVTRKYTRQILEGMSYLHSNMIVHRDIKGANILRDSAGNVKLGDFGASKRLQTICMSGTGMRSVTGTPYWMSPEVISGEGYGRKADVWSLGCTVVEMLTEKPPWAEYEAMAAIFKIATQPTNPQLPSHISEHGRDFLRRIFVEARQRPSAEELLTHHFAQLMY
MEKK2wt PB1 HTS = raises or lowers MEK5 binding to wildtype human MEKK2 PB1 domain; AID 1531; hit rate 1.1% among 290,000; binding response (% of control), % at 10 µM; bead flow cytometry, Alexa488-MEK5 binding to MEKK2 WT; actives lie on both sides; in the data active = binding response below about 67% or above about 130%
Active calls of the source: *; i = inactive; · = not tested or not shown; ! = a repeat was not active; [ ] = another dose, or the depositor's remark. The list is not random: actives were taken first. Their share in the collection is about 2.2%.

SMILES	MEKK2 mut-MEK5	VLA-4 inh	MEKK3 PB1 HTS	MEKK2wt PB1 HTS
CN1CCN(CCCNC(=O)c2ccc(/C=C3\Oc4ccccc4N(Cc4ccccc4F)C3=O)cc2)CC1	29*	2	104	159*
CC1SCC(=O)N(CC(=O)Nc2ccc3c(c2)OCO3)C1=O (configuration not stated)	11	-11	102	108
COc1ccc(S(=O)(=O)N2CCOCC2)cc1NC(=O)CCc1nc2ccccc2c(=O)[nH]1	3	4	106	101
Cc1ccc2sc(N(CCN(C)C)C(=O)c3ccc4ccccc4c3)nc2c1C	18	0	106	161*
Oc1c(N=Nc2ccccn2)ccc2ccccc12	-14	-6	89	36*
CC(C)Cc1ccc(CN2CCCC(NC(=O)CCN3CCCO3)C2)cc1 (configuration not stated)	22	-21	106	134*
Cc1cccc(CN2C(=O)/C(=C\c3ccc(C(=O)NCCCN4CCN(C)CC4)cc3)Oc3ccccc32)c1	36*	2	105	162*
CC1Cc2cc(S(=O)(=O)N3CCC(C(N)=O)CC3)ccc2N1C(=O)C1CC1 (configuration not stated)	-17	3	2.0*[inhibitor]	0.0*[inhibitor]
CCOc1ccc(S(=O)(=O)N2CCCC(C(=O)Nc3ccccc3)C2)cc1 (configuration not stated)	-5	8	98	90
CCN(CC)c1ccc(/C=N/N=C(N)N)c(O)c1	113*	40	93	·
COc1ccc(N=c2scc(-c3ccc(S(=O)(=O)N4CCOCC4)cc3)n2CCCO)cc1	-36	·	2.0*[inhibitor]	3.0*[inhibitor]
CC(C)N1CCc2c(sc(N)c2C#N)C1	23	-59	90	2.0*
OC(COc1ccc(Br)cc1)CN1CCC(Cc2ccccc2)CC1 (configuration not stated)	17	22	103	135*
Cc1cccc2cc3c(N)c(C(=O)N4CCc5ccccc54)sc3nc12	23	-170	122	30*
CCOC(=O)/C(=C\c1ccc(Cl)cc1)c1nc2sc(C)c(C)c2c(=O)[nH]1	0	17	97	98
COc1ccccc1NS(=O)(=O)c1ccc(-c2cnc(C3CC3)o2)cc1	-2	10	95	94
O=C(CN1C(=O)/C(=C/c2ccccc2)Sc2ccccc21)NCCCN1CCOCC1	2	4	106	109
COc1cc(OC)c2c(-c3ccccc3)cc(=O)oc2c1C(CC(=O)N1CCN(c2ccccc2)CC1)c1ccc2c(c1)OCO2 (configuration not stated)	0	·	131*	145*
Cc1nc(NC2=NCN(C3CCCCC3C)CN2)nc2ccccc12 (configuration not stated)	11	·	102	139*
CN1CCN(c2ccc(NC(=S)NC(=O)c3cccc4c(Br)cccc34)cc2)CC1	22	13	106	173*
CN(C)c1ccc(NC(=O)CN2CCN(CC(=O)Nc3ccc(F)cc3)CC2)cc1	18	17	109	117
Cc1ccc2cc(C3CC(c4cccs4)=NN3S(C)(=O)=O)c(Cl)nc2c1 (configuration not stated)	5	20	97	-4.0*
N=C1S/C(=C\c2cccc3ccccc23)C(=O)N1c1ccc(F)cc1	0	3	144*	102
COC(=O)CCC(=O)OC1(C)C(=O)C2=CN(Cc3ccccc3)C(c3ccc(OC)cc3)=CC2=C(Br)C1=O (configuration not stated)	-4	12	90	-6.0*
Cc1cc(N2CCCC2)c(C)cc1C=O	-6	-2	95	-46*
SMILES	MEKK2 mut-MEK5	VLA-4 inh	MEKK3 PB1 HTS	MEKK2wt PB1 HTS
CCN(c1ccccc1)S(=O)(=O)c1cccc(C(=O)Nc2ccc(C)cn2)c1	5	1	102	105
Cc1cc(NC(=O)c2cc([N+](=O)[O-])cc([N+](=O)[O-])c2)n(-c2ccccc2)n1	8	-3	103	30*
COc1c(O)cc2c(c1O)C1OC(CO)C(O)C(O)C1OC2=O (configuration not stated)	·	20	·	·
Cc1cc(SCC(=O)c2ccc3c(c2)OCO3)nc2ccccc12	39	-12	113	38*
CCN(CC)C(=O)Cn1cc(S(=O)(=O)CC(=O)Nc2ccccc2C)c2ccccc21	2	0	100	100
CCN(CC)S(=O)(=O)c1ccc(N2CCN(C)CC2)c(NC(=O)CSCC(=O)Nc2cccc(C)c2)c1	·	19	·	·
Cc1cc(SCC(=O)c2cccs2)n2nc(C)c(-c3ccccc3)c2n1	-2	3	114	95
Cc1cc(C)c(O)c(-c2n[nH]c3c2C(c2cccc(O)c2)N(Cc2ccco2)C3=O)c1 (configuration not stated)	-7	-2	94	87
Cc1cccc(C(=O)N/C(=C\c2ccc(C)o2)C(=O)O)c1	2	-2	98	-3.0*
Cc1cc(Br)cc2cn[nH]c12	-28	-2	79	40*
COc1cc2cc(C(=O)N3CCOCC3)cc(-c3ccc(C)cc3)c2cc1OC	4	2	105	102
CCOC(=O)Cc1csc(NC(=S)NC(=O)C(C)(C)C)n1	1	11	134*	107
O=C(O)COc1ccccc1/C=N/NC(=O)Cc1ccccc1	-7	14	96	-12*
CCN(CC)c1ccc(N=Cc2c(C)[nH]c3ccccc23)cc1	-1	-19	75*[inhibitor]	99
O=C(COc1ccc(Cl)cc1Br)N1CCN(c2ccccc2)CC1	5	5	101	103
CC1CCC(NC(=O)c2cc3c(s2)CCCC3)CC1 (configuration not stated)	·	-2	·	·
CCOc1ccc(NC(=O)c2ccc3c(c2)OCCO3)cc1S(=O)(=O)N(CC)CC	·	0	·	·
COCCNC(=O)/C(C#N)=C/C(C)=C/c1ccccc1	-1	10	102	103
CC(NC(=O)NC(=O)c1cccc(Cl)c1)c1ccccc1 (configuration not stated)	2	-1	98	96
CCC(=O)NNc1ncnc2ccccc12	-3	10	96	86
CSc1nc2nc3c(cc2c(=O)n1-c1ccccc1)COC(C)(C)C3	-5	8	96	95
Cc1ccc2oc(-c3cccc(N)c3)nc2c1	-4	11	97	96
C#CCOCCOCCOCCNc1nc(N2CCN(C(=O)[C@H](CCCCN)n3cc(C(N)COC(=O)C(F)(F)F)nn3)CC2)nc(N2CCN(C(=O)[C@H](CCCCN)n3cc(C(N)CC(C)C)nn3)CC2)n1 (some centres not stated)	21	·	101	150*

Screening results as filed in PubChem.
